Reference: ChEMBL document CHEMBL3988442, “University of Dundee, Small-Polar-MMV Screening Library” (2021)
For some of these results: Measured potencies and affinities stand elsewhere.

Key:
Parameters in all cases: scale not given: direction of the effect not stated beside the values
[1] = molecular target: Protein translocase subunit SecA (Escherichia coli (strain K12)) (UniProt P10408); assay: Assay to Identify E. coli SecA ATPase Inhibitors; assay type: functional; conditions: 30 µM
[2] = molecular target: T1, Ubiquitin-activating enzyme e1, putative (Leishmania donovani (strain BPK282A1)) (UniProt E9BSI1); assay: Leishmania donovani Ubiquitin Activating Enzyme (LdE1); assay type: functional; conditions: 30 µM
T1 sequence (whole entry): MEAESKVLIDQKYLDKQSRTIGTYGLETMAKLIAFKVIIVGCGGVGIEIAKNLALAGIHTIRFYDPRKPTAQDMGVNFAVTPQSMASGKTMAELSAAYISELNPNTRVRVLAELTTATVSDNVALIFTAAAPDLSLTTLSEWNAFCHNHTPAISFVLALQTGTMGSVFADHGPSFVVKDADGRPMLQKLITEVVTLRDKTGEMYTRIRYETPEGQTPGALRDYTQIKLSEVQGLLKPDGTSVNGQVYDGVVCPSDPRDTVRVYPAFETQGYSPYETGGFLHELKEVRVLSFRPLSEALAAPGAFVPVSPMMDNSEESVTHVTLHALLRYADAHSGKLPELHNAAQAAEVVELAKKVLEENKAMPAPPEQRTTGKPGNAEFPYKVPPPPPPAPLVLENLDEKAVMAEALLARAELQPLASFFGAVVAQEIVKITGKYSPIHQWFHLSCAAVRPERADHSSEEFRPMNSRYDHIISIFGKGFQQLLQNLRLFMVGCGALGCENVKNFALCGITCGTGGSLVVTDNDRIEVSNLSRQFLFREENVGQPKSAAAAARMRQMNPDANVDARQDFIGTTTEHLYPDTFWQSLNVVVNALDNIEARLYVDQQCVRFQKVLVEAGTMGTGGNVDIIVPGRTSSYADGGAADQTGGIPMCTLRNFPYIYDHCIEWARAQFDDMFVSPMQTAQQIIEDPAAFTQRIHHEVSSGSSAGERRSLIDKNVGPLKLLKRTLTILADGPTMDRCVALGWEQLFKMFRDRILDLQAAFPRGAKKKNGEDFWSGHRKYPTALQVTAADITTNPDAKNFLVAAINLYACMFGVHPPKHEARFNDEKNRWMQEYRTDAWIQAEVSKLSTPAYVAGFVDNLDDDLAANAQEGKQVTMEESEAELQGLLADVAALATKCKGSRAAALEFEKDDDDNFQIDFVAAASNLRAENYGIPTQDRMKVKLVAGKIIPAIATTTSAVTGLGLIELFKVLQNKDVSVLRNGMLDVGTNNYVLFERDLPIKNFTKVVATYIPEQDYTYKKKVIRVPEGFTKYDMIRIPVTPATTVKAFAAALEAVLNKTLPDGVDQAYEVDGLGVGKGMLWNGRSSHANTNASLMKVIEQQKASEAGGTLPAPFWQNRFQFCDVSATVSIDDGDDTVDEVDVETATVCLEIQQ

[3] = molecular target: AMP-activated protein kinase, AMPK (Homo sapiens) (UniProt P54646+O43741+P54619+Q9UGJ0+Q9Y478+Q13131+Q9UGI9); assay: AMP-dependent Kinase enzyme assay. An in vitro enzyme assay that detects ADP turnover that is directly proportional to AMPK activity. This uses naive AMPK that is activated during the assay with MK-8722; assay type: functional; conditions: 30 µM
[4] = molecular target: Sialic acid-binding Ig-like lectin 9 (Homo sapiens) (UniProt Q9Y336); assay: Hs-Siglec9 ALPHAscreen SOP 20170721; conditions: 10 µM
Trypanosoma cruzi = assay: Trypanosoma cruzi phosphomannomutase and mannose-1-phosphate guanylyltransferase assay; assay type: functional; conditions: 10 µM
[5] = molecular target: T2, Arginase-2, mitochondrial (Homo sapiens) (UniProt P78540); assay: in vitro enzyme assay to detect the production of urea directly proportional to the activity of Arginase II; assay type: functional; conditions: 33.3 µM; further: in the data most compounds retested in dose-response had high values
T2 sequence (whole entry): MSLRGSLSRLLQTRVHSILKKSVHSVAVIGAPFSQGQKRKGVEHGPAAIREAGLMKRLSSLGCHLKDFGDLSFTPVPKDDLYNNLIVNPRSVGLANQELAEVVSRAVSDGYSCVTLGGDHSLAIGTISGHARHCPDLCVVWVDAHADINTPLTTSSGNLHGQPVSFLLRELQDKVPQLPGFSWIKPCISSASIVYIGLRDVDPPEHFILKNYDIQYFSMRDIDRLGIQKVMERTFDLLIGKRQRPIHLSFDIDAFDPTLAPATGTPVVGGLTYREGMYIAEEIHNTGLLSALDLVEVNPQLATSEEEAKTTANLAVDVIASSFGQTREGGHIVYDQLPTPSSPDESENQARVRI

[6] = molecular target: T3, Proteasome subunit beta (Trypanosoma cruzi) (UniProt O96673); assay: Trypanosoma cruzi proteasome chymotrypsin-like activity (TcProtChymo) assay.; further: in the data most compounds retested in dose-response had high values; assay type: functional; conditions: 9.37 µM
T3 sequence (whole entry): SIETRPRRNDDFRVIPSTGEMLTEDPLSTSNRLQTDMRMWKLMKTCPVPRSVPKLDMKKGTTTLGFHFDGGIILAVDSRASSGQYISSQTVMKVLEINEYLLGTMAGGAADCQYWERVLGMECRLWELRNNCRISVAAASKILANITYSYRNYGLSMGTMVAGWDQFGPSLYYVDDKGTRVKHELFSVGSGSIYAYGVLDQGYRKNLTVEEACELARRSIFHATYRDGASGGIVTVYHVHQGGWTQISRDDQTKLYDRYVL

Homo sapiens = species on record: Homo sapiens; assay: To identify inhibition of the IFN signalling (Jak-Stat) pathway via expression of an eGFP reporter gene under the control of an IFN-stimulated response element (ISRE) containing MxA promoter.; assay type: functional; conditions: 30 µM
[7] = molecular target: T4, Tyrosyl-tRNA synthetase, putative (Trypanosoma cruzi (strain CL Brener)) (UniProt Q4DSP6); assay: Trypanosoma cruzi tyrosyl tRNA synthetase (TcYRS) _High Tyrosine SOP; assay type: functional; conditions: 30 µM; further: in the data most compounds retested in dose-response had high values
T4 sequence (whole entry): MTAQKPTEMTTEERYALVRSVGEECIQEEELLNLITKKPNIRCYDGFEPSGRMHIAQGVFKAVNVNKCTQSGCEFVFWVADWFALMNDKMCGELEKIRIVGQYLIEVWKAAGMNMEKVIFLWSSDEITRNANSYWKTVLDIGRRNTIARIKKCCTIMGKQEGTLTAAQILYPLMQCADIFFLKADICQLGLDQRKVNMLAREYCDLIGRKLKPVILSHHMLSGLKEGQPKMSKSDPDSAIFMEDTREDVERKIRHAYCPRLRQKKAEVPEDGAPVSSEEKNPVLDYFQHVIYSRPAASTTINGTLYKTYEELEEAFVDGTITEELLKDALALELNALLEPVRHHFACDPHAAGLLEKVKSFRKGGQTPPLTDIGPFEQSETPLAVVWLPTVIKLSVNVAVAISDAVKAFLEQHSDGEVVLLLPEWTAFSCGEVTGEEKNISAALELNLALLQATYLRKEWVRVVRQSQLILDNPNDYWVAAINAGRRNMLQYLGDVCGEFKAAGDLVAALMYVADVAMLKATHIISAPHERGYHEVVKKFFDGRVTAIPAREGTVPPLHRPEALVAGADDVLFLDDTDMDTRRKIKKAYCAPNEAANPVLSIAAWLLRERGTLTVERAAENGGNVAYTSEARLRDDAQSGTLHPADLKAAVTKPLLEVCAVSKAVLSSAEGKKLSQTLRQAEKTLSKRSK

[8] = molecular target: T4, Tyrosyl-tRNA synthetase, putative (Trypanosoma cruzi (strain CL Brener)); assay: Trypanosoma cruzi tyrosyl tRNA synthetase (TcYRS) SOP; assay type: functional; conditions: 30 µM
[9] = molecular target: Chromo domain-containing protein 1 (Saccharomyces cerevisiae (strain ATCC 204508 / S288c) (Baker's yeast)) (UniProt P32657); assay: ScCHD-1 Enzyme Inhibition Assay; assay type: functional; conditions: 30 µM; further: in the data most compounds retested in dose-response had high values
Sequence of Chromo domain-containing protein 1 (Saccharomyces cerevisiae (strain ATCC 204508 / S288c) (Baker's yeast)) (P32657 whole entry, the tested form may be a part): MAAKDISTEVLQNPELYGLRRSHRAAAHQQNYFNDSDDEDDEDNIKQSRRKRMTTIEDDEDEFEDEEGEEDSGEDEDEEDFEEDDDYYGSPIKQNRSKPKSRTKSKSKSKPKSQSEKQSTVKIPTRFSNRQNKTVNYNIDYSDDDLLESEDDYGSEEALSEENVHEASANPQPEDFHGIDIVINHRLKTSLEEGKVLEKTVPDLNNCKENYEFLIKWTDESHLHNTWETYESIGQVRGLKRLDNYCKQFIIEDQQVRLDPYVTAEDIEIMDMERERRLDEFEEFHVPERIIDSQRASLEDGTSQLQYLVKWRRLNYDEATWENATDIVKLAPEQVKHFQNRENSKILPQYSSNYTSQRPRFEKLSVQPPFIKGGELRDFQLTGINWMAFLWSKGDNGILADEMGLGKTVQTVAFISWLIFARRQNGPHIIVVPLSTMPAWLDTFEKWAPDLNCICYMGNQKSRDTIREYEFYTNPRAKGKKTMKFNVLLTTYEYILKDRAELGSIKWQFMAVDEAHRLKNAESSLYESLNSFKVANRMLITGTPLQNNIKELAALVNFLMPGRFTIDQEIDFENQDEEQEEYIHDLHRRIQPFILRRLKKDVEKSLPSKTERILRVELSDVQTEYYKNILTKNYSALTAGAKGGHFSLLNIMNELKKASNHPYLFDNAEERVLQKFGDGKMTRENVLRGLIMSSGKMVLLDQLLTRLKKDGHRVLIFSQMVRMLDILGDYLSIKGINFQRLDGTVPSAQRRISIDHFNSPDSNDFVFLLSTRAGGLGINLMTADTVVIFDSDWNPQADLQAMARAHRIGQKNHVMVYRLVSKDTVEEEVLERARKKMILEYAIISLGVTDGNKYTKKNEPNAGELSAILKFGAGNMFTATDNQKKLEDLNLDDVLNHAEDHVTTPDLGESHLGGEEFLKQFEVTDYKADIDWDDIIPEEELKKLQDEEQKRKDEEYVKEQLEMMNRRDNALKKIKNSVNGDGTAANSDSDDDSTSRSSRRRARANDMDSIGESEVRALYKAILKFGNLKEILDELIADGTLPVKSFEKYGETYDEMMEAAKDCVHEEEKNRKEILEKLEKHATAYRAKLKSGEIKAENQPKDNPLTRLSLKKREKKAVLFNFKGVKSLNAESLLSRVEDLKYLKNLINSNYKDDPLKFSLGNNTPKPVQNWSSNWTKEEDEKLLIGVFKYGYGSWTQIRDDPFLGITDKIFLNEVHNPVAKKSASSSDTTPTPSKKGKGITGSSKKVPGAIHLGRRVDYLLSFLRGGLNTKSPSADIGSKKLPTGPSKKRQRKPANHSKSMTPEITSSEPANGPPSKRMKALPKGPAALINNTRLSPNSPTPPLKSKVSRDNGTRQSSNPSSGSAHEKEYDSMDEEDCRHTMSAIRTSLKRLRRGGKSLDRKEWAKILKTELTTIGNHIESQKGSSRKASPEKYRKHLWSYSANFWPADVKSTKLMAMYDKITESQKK

Sequence of Sialic acid-binding Ig-like lectin 9 (Homo sapiens) (Q9Y336 whole entry): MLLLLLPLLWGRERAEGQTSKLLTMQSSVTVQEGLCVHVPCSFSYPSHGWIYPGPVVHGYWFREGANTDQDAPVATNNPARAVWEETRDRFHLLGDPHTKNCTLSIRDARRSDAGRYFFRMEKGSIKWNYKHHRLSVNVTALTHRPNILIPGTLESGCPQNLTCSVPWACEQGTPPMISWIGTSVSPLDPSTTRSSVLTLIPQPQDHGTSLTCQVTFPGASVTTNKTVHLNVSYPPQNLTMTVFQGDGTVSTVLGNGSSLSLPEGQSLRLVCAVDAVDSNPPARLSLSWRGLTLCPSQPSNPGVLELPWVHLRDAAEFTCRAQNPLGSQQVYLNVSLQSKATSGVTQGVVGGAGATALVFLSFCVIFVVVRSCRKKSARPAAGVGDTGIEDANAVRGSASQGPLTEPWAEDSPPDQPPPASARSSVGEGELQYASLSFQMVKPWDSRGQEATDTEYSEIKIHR
Sequence of Protein translocase subunit SecA (Escherichia coli (strain K12)) (P10408 whole entry): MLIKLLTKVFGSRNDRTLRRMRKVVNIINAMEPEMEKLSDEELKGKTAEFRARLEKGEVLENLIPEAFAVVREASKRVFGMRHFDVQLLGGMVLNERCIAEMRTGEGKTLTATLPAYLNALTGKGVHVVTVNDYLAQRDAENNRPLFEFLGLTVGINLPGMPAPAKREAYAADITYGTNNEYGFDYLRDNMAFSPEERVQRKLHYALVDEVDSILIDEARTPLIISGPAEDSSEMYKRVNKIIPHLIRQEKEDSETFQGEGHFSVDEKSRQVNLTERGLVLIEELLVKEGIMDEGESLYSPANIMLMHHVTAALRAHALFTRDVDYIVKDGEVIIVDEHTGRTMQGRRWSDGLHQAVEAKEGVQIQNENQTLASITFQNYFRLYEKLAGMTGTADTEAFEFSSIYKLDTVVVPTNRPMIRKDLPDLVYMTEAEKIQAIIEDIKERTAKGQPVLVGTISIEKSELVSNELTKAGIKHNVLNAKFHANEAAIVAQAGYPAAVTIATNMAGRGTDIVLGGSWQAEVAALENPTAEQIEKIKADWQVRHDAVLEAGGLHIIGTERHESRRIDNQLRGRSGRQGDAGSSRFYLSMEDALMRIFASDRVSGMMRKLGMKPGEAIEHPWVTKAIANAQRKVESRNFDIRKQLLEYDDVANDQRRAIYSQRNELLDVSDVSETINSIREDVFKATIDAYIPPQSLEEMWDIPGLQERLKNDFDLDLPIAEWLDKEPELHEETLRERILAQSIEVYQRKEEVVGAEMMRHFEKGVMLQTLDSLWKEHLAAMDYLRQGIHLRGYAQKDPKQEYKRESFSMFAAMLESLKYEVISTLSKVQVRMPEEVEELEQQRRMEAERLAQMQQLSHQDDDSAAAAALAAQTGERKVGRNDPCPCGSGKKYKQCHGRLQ

Row | Structure (SMILES) | Percent Effect [1] [%] | Percent Effect [2] [%] | Percent Effect [3] [%] | Percent Effect [4] [%] | Percent Effect (Trypanosoma cruzi) [%] | Percent Effect [5] [%] | Percent Effect [6] [%] | Percent Effect (Homo sapiens) [%] | Percent Effect [7] [%] | Percent Effect [8] [%] | Percent Effect [9] [%]
1 | c1cc(CNCC2CNc3ccnn3C2)cc(N2CCCCC2)n1 (stereo not given) | -3.28 | 19 | -11.8 | -8.9 | 13 | -2.8 | 27.1 | 1.88 | 13.5 | 22.8 | -27.6
2 | COCc1nc(N(C)C)ncc1C(=O)Nc1ccn(C)n1 | -6.73 | 12 | -5.52 | 4.28 | 1.38 | -7.22 | 5.36 | 0.526 | 4.23 | 10.3 | -10.2
3 | Cc1ccc2c(c1)C1(CC2)CCN(c2nncs2)CC1 | -0.497 | 0 | 5.45 | 1.98 | 1.59 | 3.59 | 7.28 | 20.4 | 6.25 | 11.1 | 5.12
4 | CCn1ccnc1CN1CCOC(CNc2cccnn2)C1 (stereo not given) | -0.964 | 18.2 | -6.06 | 5.48 | 1.5 | 2.85 | 16.4 | 17.5 | 4.85 | 19.5 | -8.74
5 | c1coc(-c2nnc(CN3CCOC(Cn4cccn4)C3)o2)c1 (stereo not given) | -5.27 | 7.59 | -2.15 | 1.36 | 6.89 | 0.76 | 11.6 | 8.37 | 5.42 | 13.9 | -6.49
6 | Cc1ccc(-c2ncc(C(=O)NCCNC(=O)C(C)C)s2)c(C)c1 | -2.93 | 5.41 | -5.86 | -1.89 | -3.87 | -2 | 2.52 | 15.8 | 4.43 | 11.1 | -8.7
7 | CC(C)NC(=O)[C@@H]1C[C@H](N)CN1C(=O)c1cc2c([nH]c1=O)CCCC2 | -2.48 | 6.94 | -2.43 | -9.13 | -1.46 | 1.77 | 17.7 | 3.48 | 4.21 | 7.69 | -3.08
8 | O=C(c1cc(F)ccc1F)C1CCN(C(=O)c2ccccn2)CC1 | -3.32 | 13 | 3.21 | -2.77 | 1.27 | 3.58 | 17.1 | 21.7 | 7.62 | 23.5 | -13.2
9 | CC(COc1ccc(F)cc1F)NC(=O)NCCN1CCOCC1 (stereo not given) | -3.66 | 10.5 | 7.15 | -1.15 | 4.77 | -5.92 | 16 | -26.7 | 1.06 | 13 | -2.74
10 | COc1ccc(NC(=O)CCC2CCCN(Cc3ncon3)C2)c(C)c1 (stereo not given) | -3.42 | 2.67 | -0.626 | -0.0167 | -5.36 | -3.65 | 22 | 22.2 | 6.01 | 11.1 | -6.4
11 | CCC1(CC)Cc2ccccc2-c2nc(CN(C)C)nc(O)c21 | -3.62 | 10.5 | 5 | 4.55 | 0.292 | -5.92 | 12.8 | 14.4 | 5.32 | 10.4 | -3.79
12 | CN(C)C(=O)CNC(=O)Nc1cccc(Cl)c1SC(F)F | -3.28 | 1.39 | 2.42 | 11.5 | -7.09 | 1.77 | 1.05 | -0.391 | 1.05 | -2.56 | 0.00979
13 | Cc1cc(F)ccc1CNCCn1cccn1 | -2.76 | -1.39 | -3.57 | 0.503 | 5.15 | -0.883 | 8.95 | 1.75 | 1.05 | 2.56 | -0.034
14 | Cc1csc(N2CCN(C(=O)CCC(=O)c3ccc(C)s3)CC2)n1 | -3.76 | 8.11 | -7.25 | 1.58 | 1.79 | -12.4 | 13.5 | 23 | 7.39 | 25.9 | 17.6
15 | COc1ccc2nnc(CCCC(=O)NCc3cccn3C)n2n1 | -2.1 | 22.7 | -8.56 | 0.257 | 1.57 | 0.176 | 17.4 | -1.92 | 8.47 | -41 | -12
16 | CCS(=O)(=O)N1CCC(c2nnc(CN3CCCC3)n2C2CC2)CC1 | -1.74 | 8 | -4.77 | 9.36 | 2.82 | 12.5 | 3.49 | 19.7 | 7.1 | 16.1 | -7.31
17 | Cc1ccc(-c2cc(N)c(=O)n(CC(=O)NCC3CC3)n2)s1 | -3.74 | 6.76 | 19.9 | 2.48 | -0.395 | -5.8 | 9.2 | 11.4 | 1.07 | 9.09 | -14.1
18 | Cc1ccc(N2CCCC(NCC(=O)Nc3cc(C)no3)C2)nn1 (stereo not given) | -1.36 | 13.9 | -2.91 | -5.54 | -3.59 | 0.215 | 13 | 17.8 | 1.04 | 7.59 | -23.2
19 | COCC(NC(=O)c1cc[nH]n1)c1cccc(C(F)(F)F)c1 (stereo not given) | -5.2 | 16.4 | -2.13 | 16 | 3.92 | 0.455 | 6.03 | 15.4 | 4.3 | 7.5 | -5.07
20 | COCCN(Cc1ccoc1)C(=O)c1c(F)cccc1Cl | -4.43 | 5.2 | 10.7 | 9.59 | -5.62 | 5.81 | 2.44 | -5.55 | 3.17 | 11.5 | -5.12
